Screening results from PubChem BioAssay.
A selection: hits, their analogues and other compounds. The true share with any hit is near 1.6%.
KCNQ2 pot: KCNQ2 (rat) channel potentiation | 310,000 tested, 0.54% active | O88943 | B-score at 10 µM | CHO-K1 KCNQ2, FluxOR thallium flux fluorescence; hits give high values;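 active = fluorescence ratio B-score at least 3 SD of library B-scores, with initial fluorescence B-score within 3 of them, cut at about 5.3 in these data; same plate scores as AID 2156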;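 note: B-score of peak minus minimum over baseline fluorescence ratio after K+ and Tl+ stimulus; positive B-score means potentiation of KCNQ2 with more thallium influx and brighter signal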
KCNQ2 inh: KCNQ2 (rat) channel inhibition; CHO-K1 KCNQ2, FluxOR thallium flux, 20 min; hits give low values; B-score at 10 µM; 310,000 tested, 1.1% active; O88943;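 active = fluorescence ratio B-score at most minus 3 library SDs, with starting brightness B-score within 2 library SDs, cut at about -5.5 in these data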
KCNQ2 block conf: confirmation of rat KCNQ2 potassium channel inhibitors. KCNQ2-expressing cells, thallium flux, inhibition; hits give low values. 1,000 tested, 57% active. shares compounds with KCNQ2 inh. activity change, negative = inhibition, % at 10 µM;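 note: 0% = vehicle wells and values are ratio percent relative to vehicle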
KCNQ1 spec: KCNQ2 inhibitor that also affects human KCNQ1 channel; activity change, negative = inhibition, % at 10 µM; 1,000 tested, 15% active; KCNQ1-expressing cells, FluxOR thallium flux fluorescence; hits give low values; shares compounds with KCNQ2 inh;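 active = activity change at least 3 SD of negative controls below their mean in both duplicate wells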;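 note: CHO cells stably transfected with KCNQ1 and depolarized by potassium stimulus; peak minus minimum fluorescence over baseline after thallium addition; 0% = vehicle negative control and -100% = blank without thallium stimulus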
Target sequence (P51787 whole entry, looked up): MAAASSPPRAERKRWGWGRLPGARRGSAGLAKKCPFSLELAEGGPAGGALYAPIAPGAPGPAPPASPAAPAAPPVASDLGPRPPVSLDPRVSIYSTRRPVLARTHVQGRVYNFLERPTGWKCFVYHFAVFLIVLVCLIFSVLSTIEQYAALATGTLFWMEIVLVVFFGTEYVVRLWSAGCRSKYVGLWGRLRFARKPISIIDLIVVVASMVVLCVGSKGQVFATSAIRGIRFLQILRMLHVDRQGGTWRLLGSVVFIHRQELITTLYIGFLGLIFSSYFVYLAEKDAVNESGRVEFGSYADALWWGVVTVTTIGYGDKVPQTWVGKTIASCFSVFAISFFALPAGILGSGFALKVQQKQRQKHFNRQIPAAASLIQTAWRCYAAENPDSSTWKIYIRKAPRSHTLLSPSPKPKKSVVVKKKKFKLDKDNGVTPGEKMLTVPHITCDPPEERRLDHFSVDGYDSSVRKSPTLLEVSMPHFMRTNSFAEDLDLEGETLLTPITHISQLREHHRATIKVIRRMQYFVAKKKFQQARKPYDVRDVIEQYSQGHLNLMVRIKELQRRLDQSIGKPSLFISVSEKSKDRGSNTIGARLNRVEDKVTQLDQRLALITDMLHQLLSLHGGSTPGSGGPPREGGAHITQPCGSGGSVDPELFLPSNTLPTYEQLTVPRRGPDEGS
CHO Tl ctr: counter-screen for KCNQ2 inhibitors: effect in parental CHO cells | activity change, % at 10 µM | shares compounds with KCNQ2 inh | thallium flux counter-screen; hits give low values | 1,000 tested, 14% active;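 note: 0% = vehicle negative controls with stimulus buffer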
KCNQ2 inh confirm: confirmation of rat KCNQ2 potassium channel inhibitors; shares compounds with KCNQ2 inh; KCNQ2-expressing cells, automated patch clamp current; calls only at 10 µM; 550 tested, 49% active
Numbers without * were called inactive; i = inactive; . = not tested or not shown; + = active, no number. Unless noted, the rule behind the calls is not given here.

SMILES | KCNQ2 pot | KCNQ2 inh | KCNQ2 block conf | KCNQ1 spec | CHO Tl ctr | others
COc1ccc(C(C)NC(=S)NCc2ccc(F)cc2)cc1 (centres undefined) | 1.2 | i | . | . | .
CCOC(=O)COc1c(OC)cc(Cl)cc1C1Nc2ccccc2C(=O)N1c1cccc(C)c1 (centres undefined) | -10 | -10* | i | i | i
COC(=O)CC1COc2ccccc2N1C(=O)c1ccc(C(C)(C)C)cc1 (centres undefined) | -6.8 | -6.8* | -29%* | i | i | KCNQ2 inh confirm=+
CC1(C)CC(=O)C(CC(=O)NC2CCCc3ccccc32)C(=O)C1 (centres undefined) | 1.5 | i | . | . | .
CCCN(CC(=O)Nc1ccccc1OC)C(=O)c1cc(-c2cccs2)nn1-c1ccccc1 | -9.3 | -9.3* | -32%* | i | i | KCNQ2 inh confirm=+
Cc1ccc(S(=O)(=O)Nc2cc(Cl)c(O)cc2C)cc1 | . | i | . | . | .
COc1cc(OC)cc(C(=O)Nc2cccnc2)c1 | 1.1 | i | . | . | .
Cc1ccc(CN2CCN(Cc3cccn3-c3ccccn3)CC2CCO)o1 (centres undefined) | 0.14 | i | . | . | .
CCn1c(C(=O)N2CCc3ccccc3C2)cc2oc3ccccc3c21 | -6.8 | -6.8* | -44%* | -52%* | -44%*
Cc1cccc(C(=O)N[C@H](C(=O)NCCc2ccc(S(N)(=O)=O)cc2)C(C)C)c1 | . | i | . | . | .
CCOC(=O)/C(=N\Nc1ccccc1Cl)N(C)C1CCCCC1 | 0.97 | i | . | . | .
CS(=O)(=O)c1ccc(C(=O)Nc2ccc(N3CCCCC3)cc2)c(Cl)c1 | 0.36 | i | . | . | .
CCN(Cc1ccncc1)C(=O)c1cc(COc2ccc(OC)cc2Cl)on1 | . | i | . | . | .
Cn1nc(-c2ccc(Cl)cc2)cc1NC(=O)CSCC(=O)O | 0.17 | i | . | . | .
CC(NC(=O)/C(C#N)=C/c1ccco1)c1ccccc1 (centres undefined) | . | i | . | . | .
OC(CNCCc1ccccc1)COc1ccc(OCC(O)CNCCc2ccccc2)cc1 (centres undefined) | . | i | . | . | .
CCOc1ccc(C(=O)Nc2cccc(C(=O)O)c2)cc1Cl | 1.1 | i | . | . | .
O=C(O)c1ccccc1C(=O)N(Cc1ccccc1)Cc1ccccc1 | . | i | . | . | .
Cc1cc(C)cc(N(C(=O)CNS(=O)(=O)c2ccccc2)C(C(=O)NCc2ccccc2)c2ccc(C)o2)c1 (centres undefined) | . | i | . | . | .
Cc1ccc(C)c(NC(=O)CN(C)C(=O)c2cc([N+](=O)[O-])ccc2N2CCOCC2)c1 | 0.91 | i | . | . | .
Cc1ccc(NC(=O)c2cc3ccccc3o2)nc1 | . | i | . | . | .
COc1ccc(Br)cc1/C=N/NC(=O)CN1CCN(Cc2ccccc2)CC1 | . | i | . | . | .
NC(=O)C1CC(O)CN1c1nc(CN2CCOCC2)nc2scc(-c3ccccc3)c12 (centres undefined) | -8.9 | -8.9* | i | i | i
CCC(=O)N(CCC(c1ccc(C)cc1)c1ccco1)Cc1ccco1 (centres undefined) | -10 | -10* | i | i | i
O=C(C1CCN(S(=O)(=O)c2ccc(Br)s2)CC1)N1CCCCC1 | 2.4 | i | . | . | .
SMILES | KCNQ2 pot | KCNQ2 inh | KCNQ2 block conf | KCNQ1 spec | CHO Tl ctr | others
CCN(CC)CC(=O)Nc1sc(C)cc1C(=O)c1ccc(C)cc1 | -6.7 | -6.7* | -23%* | i | i | KCNQ2 inh confirm=i
COc1ccc(CCNC(=O)CN2CCCc3ccccc32)cc1OC | . | i | . | . | .
Cc1c(C(=O)N(C)c2ccc(Cl)cc2)cnn1-c1ccccc1 | . | i | . | . | .
COc1ccc(CNC(=S)Nc2ccccc2-c2ccccc2)cc1 | -7.6 | -7.6* | -32%* | i | i | KCNQ2 inh confirm=+
OCC1(Cc2ccccc2F)CCCN(Cc2c(F)ccc(F)c2F)C1 (centres undefined) | . | i | . | . | .
CCCn1nc(C(=O)NNC(=O)CSC(C)C(=O)Nc2cc(C)on2)c2ccccc2c1=O (centres undefined) | 1.2 | i | . | . | .
Cc1c(C)c2ccc(OC(C)C(=O)NC3CCN(Cc4ccccc4)CC3)cc2oc1=O (centres undefined) | . | i | . | . | .
CCOC(=O)C1C(=O)C=C(c2ccc(C)cc2)CC1c1ccccc1 (centres undefined) | -7.2 | -7.2* | -26%* | i | i | KCNQ2 inh confirm=i
Cc1ccc(CNC(=O)c2ccc3c(=O)[nH]c4c(C(=O)NCC5CCCO5)sc(=S)n4c3c2)cc1 (centres undefined) | . | i | . | . | .
Cc1ccc(NC(=O)C(NC2CCCc3ccccc32)c2ccccc2)cc1Cl (centres undefined) | -8.9 | -8.9* | i | i | i
CC(=O)N(CCC(Cc1ccccc1)c1ccc2c(c1)OCO2)Cc1ccccc1F (centres undefined) | -7.2 | -7.2* | -35%* | i | i | KCNQ2 inh confirm=i
O=C(O)C1Cc2c([nH]c3ccccc23)C(c2ccc3c(c2)OCO3)N1 (centres undefined) | . | i | . | . | .
COc1cc(C(=O)NCc2ncccc2C)ccc1OC1CCN(C(C)=O)CC1 | . | i | . | . | .
O=C(NCCC(=O)N(CCc1ccccc1)Cc1ccccc1)c1ccccc1Cl | -6.7 | -6.7* | -32%* | i | i | KCNQ2 inh confirm=+
O=C(NCC(c1cccs1)N1CCOCC1)c1ccc(Cl)s1 (centres undefined) | -9.7 | -9.7* | i | i | i
c1cnc(N2CCN(Cc3c[nH]c4ccccc34)CC2)nc1 | . | i | . | . | .
Cc1ccc(C(=O)N2CCCc3ccccc32)c(F)c1F | . | i | . | . | .
Cc1nc(N2CCN(Cc3ccccc3)CC2)nc2c1C(=O)CC(c1ccco1)C2 (centres undefined) | -9.6 | -9.6* | i | i | i
CC(Sc1nnc(-c2cccs2)n1Cc1ccccc1)C(=O)NCc1ccc2c(c1)OCO2 (centres undefined) | -9.8 | -9.8* | i | i | i
COc1cc(/C=C2\SC(=S)N(NC(=O)c3ccccc3O)C2=O)ccc1O | . | i | . | . | .
Cc1cccc(-c2ocnc2C(=O)N2CCN(C(=O)c3cccs3)CC2)c1 | . | i | . | . | .
COc1ccc(Br)cc1CNC(=O)CN1C(=O)C(c2ccccc2)Oc2cccnc21 (centres undefined) | -7 | -7* | -26%* | i | i | KCNQ2 inh confirm=+
c1ccc(-c2cc3c(N4CCN(c5ncccn5)CC4)ncnc3s2)cc1 | . | i | . | . | .
CC(=O)c1ccc(C(=O)N2CCCC(CNC(=O)c3ccccc3Cl)C2)cc1 (centres undefined) | . | i | . | . | .
Cn1c(CNC(=O)CNS(=O)(=O)c2ccc(F)cc2F)cc(=O)n(C)c1=O | 1.8 | i | . | . | .
CCCCNc1ncnc2sc3c(c12)CCN(CCC)C3 | 0.04 | i | . | . | .
CC(NC(=O)/C(C#N)=C/c1ccc(Cl)c([N+](=O)[O-])c1)c1ccccc1 (centres undefined) | -11 | -11* | -26%* | i | i | KCNQ2 inh confirm=i
COc1ccc(S(=O)(=O)Nc2ccccc2OC)cc1C | 1.6 | i | . | . | .
CCn1c(-c2c(Cl)c(C)nn2C)n[nH]c1=S | 1 | i | . | . | .
COc1ccc(C2CC(=O)c3c(O)cc(O)cc3O2)c(CC=C(C)C)c1OC (centres undefined) | -13 | -13* | -34%* | i | i | KCNQ2 inh confirm=+
